Experimental data published in PubChem BioAssay.
Several values for one entry are separate records, joined by “and”; a condition that tells them apart may be missing. Equal entries are not always repeated. For some assays here: Measured potencies and affinities stand elsewhere. Activity calls are given as the source filed them.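 The calls were made as follows, unless noted: active = normalized viability below 100% at a tested concentration; inactive = the rest.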

How the values were obtained:
[1] = blockers of polyQ-driven CASP3 activation – cell-based (AID 1583); conditions: polyglutamine-induced caspase-3 activation, cell assay; stronger effect = higher value;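 tested at 10 µM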
[2] = yeast 75Q aggregation reduction – 75Q-TubU reporter (AID 1593); conditions: Yeast 75Q polyglutamine aggregation reporter
[3] = restoration of touch response, mutant HTT neurons – whole organism, C. elegans mechanosensory neurons, N-terminal huntingtin (AID 1599); conditions: C. elegans polyQ-huntingtin mechanosensory neurons, stronger effect = higher value
[4] = blockers of cytochrome c efflux from mitochondria – biochemical, purified mitochondria (AID 1603); conditions: stronger effect = lower value;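 also: mouse liver mitochondria challenged with calcium chloride; signal normalized to the plate average as 100%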
[5] = polyglutamine aggregate formation blockers (AID 1604); conditions: polyglutamine-induced protein aggregation inhibition assay; stronger effect = higher value; tested at 2.5 µM
[6] = glutamate transport activators, MN-1 cells, MN-1 cell line (AID 1612); conditions: MN-1 motor neuron cells, stronger effect = higher value;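 also: tested at 1 µM final; 0% = mean of DMSO vehicle wells on each plate; positive means more glutamate uptake than control and negative means less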
[7] = 75Q-TubH aggregate inhibition, S. cerevisiae, yeast (AID 1616); conditions: S. cerevisiae 75Q-TubH polyglutamine aggregation suppression; stronger effect = higher value
[8] = compounds altering circadian rhythm period length – cell-based, LOPAC library, luminescence reporter (AID 2774; call rule not given here;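 also: values are relative to mean of DMSO wells on each plate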); conditions: circadian reporter cells, at 7 µM, actives lie on both sides
[9] = P. berghei load reduction in hepatocytes – cell-based, HepG2, luciferase luminescence, HepG2 viability, primary screen (AID 624349; in the data active = parasite load remaining mostly below about 12%, no sharp cut-off; inactive = mostly above about 10%;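 also: 100% = mean of DMSO negative control wells on the same plate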); conditions: P. berghei liver stage in HepG2, luciferase luminescence, concentration not given here; parasite load remaining: stronger effect = lower value; viability: measured here: HepG2 viability without parasites
[10] = system: Hepatitis C virus NS3 helicase; assay: blockers of NS3h binding to ssDNA – biochemical, fluorescence polarization, LOPAC1280 library, primary screen (AID 687035; in the data active = inhibition above about 37%); conditions: Purified HCV NS3 helicase, Cy5-dT15 ssDNA binding fluorescence polarization; stronger effect = higher value; concentration not given here
[11] = compounds altering Cy5-DNA-NS3h complex signal – biochemical, LOPAC1280, artefact control for HCV NS3 helicase inhibitor project (AID 687037; call rule not given here); conditions: Cy5-DNA-NS3h complex fluorescence interference counterscreen
[12] = target: 6-phosphogluconate dehydrogenase, decarboxylating (Homo sapiens) (UniProt P52209); assay: inhibition of human phosphogluconate dehydrogenase – biochemical, recombinant enzyme, NADPH absorbance, primary screen (AID 1159550;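 active = at least 20% inhibition of 6-phosphogluconate dehydrogenase activity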); conditions: recombinant 6PGD, NADPH absorbance 341 nm; at 10 µM; stronger effect = higher value
[13] = EMT-state selective cytotoxicity in co-culture – imaging, PC-3E GFP, TEM4-18 mCherry, primary screen (AID 1345086;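 active = compounds killing one labelled cell type while sparing the other, by normalised counts and ratio limits, not self-fluorescent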;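 as to all read-outs here: cells exposed to compound for 72 h before imaging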;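 as to red/green cell ratio (normalised): normalised mesenchymal count divided by normalised epithelial count so high means epithelial killing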); conditions: PC-3E GFP / TEM4-18 mCherry co-culture, imaging cell counts, at 1 µM; for red/green cell ratio (normalised): actives lie on both sides, counts scaled to control wells, 1 = unselective
[14] = viability loss with induced miR-34 in A549 – imaging, A549 dox-inducible miR-34, nuclei and caspase counts, primary screen (AID 1347080;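 active = compounds whose cell count with miR-34 switched on is under 0.7 times the count with it off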); conditions: A549 miR-34 inducible, Hoechst nuclei count, 48 h
[15] = blockers of cellular phospholipid synthesis – cell-based, LOPAC library, screen 4, primary screen (AID 1347384; call rule not given here); conditions: animal cells, phospholipid biosynthesis inhibition screen; at 10 µM
[16] = target: Mitogen-activated protein kinase 7 (Homo sapiens) (UniProt Q13164); assay: Gal4-ERK5 driven luciferase induction – cell-based, HTS, primary screen (AID 1508626;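 active = luciferase signal above three times the same-plate solvent-only control wells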;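 also: luciferase driven by Gal4-ERK5 fusion binding five Gal4 sites before minimal TATA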); conditions: HeLa Gal4-ERK5 transactivation, 18 h, at 5 µM, stronger effect = higher value
[17] = galactose survival enhancers in mitochondrial complex I cybrids – cell-based, galactose medium, ATP luminescence, primary screen (AID 1645843;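 active = z-score of at least 1.8 in each of two replicates, scored against plate mean and spread of sample wells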;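 also: positive z means more ATP and so rescue of galactose-driven cybrid death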); conditions: complex I mutant cybrid cells, 72 h, stronger effect = higher value
[18] = GFP-Q80 aggregate reduction, neuronal-like cells, cell-based, NGF-treated PC12, GFPQ80 (AID 1614); conditions: PC12 NGF-treated GFP-polyQ80 inclusion reduction;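 also: lower means fewer inclusions and 0 means no inclusions at all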
[19] = MELAS cybrid and Rieske KO viability enhancers – cell-based, MELAS cybrids, Rieske KO mouse fibroblasts, CellTiter-Glo, primary screen (AID 1508586); conditions: low glucose;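 also: z relative to plate mean and SD of compound and empty wells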
[20] = drug combination growth inhibition, ovarian cancer – cell-based, oncology-focused library, rucaparib conditional, profiling panel (AID 1508598); conditions: patient-derived ovarian cancer cells, CellTiter-Glo viability, 144 h, stronger effect = lower value
[21] = measured here: epithelial PC-3E GFP cell survival
[22] = measured here: mesenchymal TEM4-18 mCherry cell survival

6-phosphogluconate dehydrogenase, decarboxylating (Homo sapiens), sequence (P52209 whole entry, looked up): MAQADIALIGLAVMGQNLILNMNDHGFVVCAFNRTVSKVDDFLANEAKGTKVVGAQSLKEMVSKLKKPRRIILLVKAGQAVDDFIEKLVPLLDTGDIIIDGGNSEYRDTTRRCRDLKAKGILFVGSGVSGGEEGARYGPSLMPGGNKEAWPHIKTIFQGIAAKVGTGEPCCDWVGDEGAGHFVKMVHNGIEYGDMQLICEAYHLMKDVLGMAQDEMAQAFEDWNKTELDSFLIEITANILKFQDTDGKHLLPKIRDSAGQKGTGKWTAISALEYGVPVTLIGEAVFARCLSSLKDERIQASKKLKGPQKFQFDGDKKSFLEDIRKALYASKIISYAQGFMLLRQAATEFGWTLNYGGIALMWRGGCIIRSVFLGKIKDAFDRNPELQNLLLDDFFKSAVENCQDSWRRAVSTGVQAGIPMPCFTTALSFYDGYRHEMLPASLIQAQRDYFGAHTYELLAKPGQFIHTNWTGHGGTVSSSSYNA
Mitogen-activated protein kinase 7 (Homo sapiens), sequence (Q13164 whole entry, looked up, the tested form may be a part): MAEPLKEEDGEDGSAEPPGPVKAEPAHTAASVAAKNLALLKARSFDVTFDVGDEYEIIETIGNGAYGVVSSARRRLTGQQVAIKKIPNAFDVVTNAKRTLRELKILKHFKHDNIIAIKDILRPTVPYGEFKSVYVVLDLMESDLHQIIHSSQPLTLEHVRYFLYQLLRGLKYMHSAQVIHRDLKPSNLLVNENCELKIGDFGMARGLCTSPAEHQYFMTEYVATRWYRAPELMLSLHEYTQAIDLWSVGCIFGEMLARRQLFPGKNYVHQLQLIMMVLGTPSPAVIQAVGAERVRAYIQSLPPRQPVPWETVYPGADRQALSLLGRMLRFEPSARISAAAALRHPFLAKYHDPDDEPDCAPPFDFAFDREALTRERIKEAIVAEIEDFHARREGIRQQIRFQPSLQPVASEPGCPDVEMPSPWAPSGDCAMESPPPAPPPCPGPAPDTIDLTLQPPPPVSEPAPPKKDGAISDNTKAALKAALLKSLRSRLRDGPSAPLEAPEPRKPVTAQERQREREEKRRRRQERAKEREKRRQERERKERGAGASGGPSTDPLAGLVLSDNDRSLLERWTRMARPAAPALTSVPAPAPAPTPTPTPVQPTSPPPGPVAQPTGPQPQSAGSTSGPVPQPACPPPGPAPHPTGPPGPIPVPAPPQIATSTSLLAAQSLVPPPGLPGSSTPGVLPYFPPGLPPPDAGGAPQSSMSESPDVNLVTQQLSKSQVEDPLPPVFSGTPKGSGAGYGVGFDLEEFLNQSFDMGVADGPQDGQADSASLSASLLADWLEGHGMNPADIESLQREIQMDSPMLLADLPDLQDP

## CN1C[C@H](C(=O)N[C@]2(C)O[C@@]3(O)[C@@H]4CCCN4C(=O)[C@H](Cc4ccccc4)N3C2=O)C[C@@H]2c3cccc4[nH]cc(c34)C[C@H]21
[1]
  inhibition: -12.1%
[2]
  score: 1.21
[3]
  rescue above control: 4.53
[4]
  cytochrome c release ratio: 1.48
[5]
  inhibition of aggregation: 29.7%
[6]
  glutamate uptake change: 15.4%
[7]
  aggregation suppression score: 1.29
[8]
  period change: 0.225 h (inactive)
[9]
  parasite load remaining: 81.1% (inactive) and 61.1% (inactive) and 32.5% (inactive)
  viability: 69.3% and 88.9% and 89.9%
[10]
  inhibition: -3% (inactive)
[11]
  fluorescence ratio (interference): 1 (inactive)
[12]
  inhibition: 6.21% (inactive)
[13]
  red/green cell ratio (normalised): 1.38 (inactive)
[13]; [21]
  normalised cell number: 1.07
[13]; [22]
  normalised cell number: 1.48
[14]; stronger effect = lower value, cell number ratio, induced over uninduced
  fold change: 1.02 (inactive) and 0.955 (inactive) and 0.914 (inactive)
[14]; measured here: relative caspase fold change +Dox/-Dox
  fold change: 1.31 and 1.01 and 2.52
[14]; measured here: total cells with miR-34 induction, stronger effect = lower value
  cell count: 7530 and 7990 and 11700
[14]; measured here: total cells without miR-34 induction
  cell count: 7390 and 8360 and 12800
[15]
  outcome: inactive
[16]
  luciferase signal: 32 AU (inactive)
[17]
  z-score: -0.125 (inactive) and -0.835 (inactive)

## C=CCCCCCCCCCCCC(O)CC(O)CO (stereo not given) (tested in a mixture with another compound)
[12]
  inhibition: -8.17% (inactive)
[13]
  red/green cell ratio (normalised): 0.87 (inactive)
[13]; [21]
  normalised cell number: 1.32
[13]; [22]
  normalised cell number: 1.14

## COc1cc(-c2coc3cc(OCc4ccccc4)c(OC)c(O)c3c2=O)cc(OCc2ccccc2)c1OC
[12]
  inhibition: 16.5% (inactive)
[13]
  red/green cell ratio (normalised): 0.82 (inactive)
[13]; [21]
  normalised cell number: 1.05
[13]; [22]
  normalised cell number: 0.86

## CC(=O)NC(C(=O)O)C(C)(C)SN=O (stereo not given)
[12]
  inhibition: 3.72% (inactive)
[13]
  red/green cell ratio (normalised): 1.02 (inactive)
[13]; [21]
  normalised cell number: 1.04
[13]; [22]
  normalised cell number: 1.06

## CC(C)CCCC(C)[C@H]1CCC2C3CC=C4CC(=O)CC[C@]4(C)C3CC[C@@]21C (stereo not given in full)
[12]
  inhibition: 11.7% (inactive)
[13]
  red/green cell ratio (normalised): 0.87 (inactive)
[13]; [21]
  normalised cell number: 1.01
[13]; [22]
  normalised cell number: 0.88

## CCCCCCCC/C=C/CCCCCCCCOP(=O)([O-])OCC[N+](C)(C)C
[12]
  inhibition: 17.1% (inactive)
[13]
  red/green cell ratio (normalised): 0.71 (inactive)
[13]; [21]
  normalised cell number: 1.36
[13]; [22]
  normalised cell number: 0.96

## CC1=C(CCC(=O)O)c2cc3nc(cc4[nH]c(cc5[nH]c(cc1n2)c(C)c5C(C)O)c(C)c4C(C)O)C(C)=C3CCC(=O)O (stereo not given)
[12]
  inhibition: 12.1% (inactive)
[13]
  red/green cell ratio (normalised): 1.39 (inactive)
[13]; [21]
  normalised cell number: 0.93
[13]; [22]
  normalised cell number: 1.29

## COc1c(C)c2c(c(O)c1C/C=C(\C)CCC(=O)O)C(=O)OC2
[1]
  inhibition: -14.6%
[2]
  score: 0.55
[3]
  rescue above control: 6.21
[4]
  cytochrome c release ratio: 1.22
[5]
  inhibition of aggregation: 35%
[6]
  glutamate uptake change: -2.33%
[18]
  inclusion score: 1
[7]
  aggregation suppression score: 0.18
[12]
  inhibition: -6.15% (inactive)
[13]
  red/green cell ratio (normalised): 0.6 (active)
[13]; [21]
  normalised cell number: 0.58
[13]; [22]
  normalised cell number: 0.35
[19]; MELAS cybrid survival, CellTiter-Glo 48 h, stronger effect = higher value
  z-score: -0.0503
[19]; Rieske KO mouse fibroblast survival, CellTiter-Glo 72 h
  z-score: 2.98
[20]; at 0.000305 µM, OCI-C5x cells, with rucaparib 10 µM, 100% = cells with rucaparib alone
  viability: 117% (inactive)
[20]; at 0.000305 µM, OCI-C5x cells, without rucaparib
  viability: 124% (inactive)
[20]; at 0.000305 µM, OCI-P5x cells, with rucaparib 20 µM, 100% = cells with rucaparib alone
  viability: 87.8% (active)
[20]; at 0.000305 µM, OCI-P5x cells, without rucaparib
  viability: 96% (active)
[20]; at 0.00122 µM, OCI-C5x cells, with rucaparib 10 µM, 100% = cells with rucaparib alone
  viability: 121% (inactive)
[20]; at 0.00122 µM, OCI-C5x cells, without rucaparib
  viability: 126% (inactive)
[20]; at 0.00122 µM, OCI-P5x cells, with rucaparib 20 µM, 100% = cells with rucaparib alone
  viability: 90.6% (active)
[20]; at 0.00122 µM, OCI-P5x cells, without rucaparib
  viability: 103% (inactive)
[20]; at 0.00488 µM, OCI-C5x cells, with rucaparib 10 µM, 100% = cells with rucaparib alone
  viability: 129% (inactive)
[20]; at 0.00488 µM, OCI-C5x cells, without rucaparib
  viability: 128% (inactive)
[20]; at 0.00488 µM, OCI-P5x cells, with rucaparib 20 µM, 100% = cells with rucaparib alone
  viability: 96.9% (active)
[20]; at 0.00488 µM, OCI-P5x cells, without rucaparib
  viability: 109% (inactive)
[20]; at 0.0195 µM, OCI-C5x cells, with rucaparib 10 µM, 100% = cells with rucaparib alone
  viability: 121% (inactive)
[20]; at 0.0195 µM, OCI-C5x cells, without rucaparib
  viability: 129% (inactive)
[20]; at 0.0195 µM, OCI-P5x cells, with rucaparib 20 µM, 100% = cells with rucaparib alone
  viability: 95.2% (active)
[20]; at 0.0195 µM, OCI-P5x cells, without rucaparib
  viability: 112% (inactive)
[20]; at 0.0781 µM, OCI-C5x cells, with rucaparib 10 µM, 100% = cells with rucaparib alone
  viability: 166% (inactive)
[20]; at 0.0781 µM, OCI-C5x cells, without rucaparib
  viability: 162% (inactive)
[20]; at 0.0781 µM, OCI-P5x cells, with rucaparib 20 µM, 100% = cells with rucaparib alone
  viability: 97.4% (active)
[20]; at 0.0781 µM, OCI-P5x cells, without rucaparib
  viability: 97% (active)
[20]; at 0.313 µM, OCI-C5x cells, with rucaparib 10 µM, 100% = cells with rucaparib alone
  viability: 180% (inactive)
[20]; at 0.313 µM, OCI-C5x cells, without rucaparib
  viability: 189% (inactive)
[20]; at 0.313 µM, OCI-P5x cells, with rucaparib 20 µM, 100% = cells with rucaparib alone
  viability: 85.4% (active)
[20]; at 0.313 µM, OCI-P5x cells, without rucaparib
  viability: 62.1% (active)
[20]; at 1.25 µM, OCI-C5x cells, with rucaparib 10 µM, 100% = cells with rucaparib alone
  viability: 128% (inactive)
[20]; at 1.25 µM, OCI-C5x cells, without rucaparib
  viability: 117% (inactive)
[20]; at 1.25 µM, OCI-P5x cells, with rucaparib 20 µM, 100% = cells with rucaparib alone
  viability: 70% (active)
[20]; at 1.25 µM, OCI-P5x cells, without rucaparib
  viability: 40.7% (active)
[20]; at 5 µM, OCI-C5x cells, with rucaparib 10 µM, 100% = cells with rucaparib alone
  viability: 73.1% (active)
[20]; at 5 µM, OCI-C5x cells, without rucaparib
  viability: 56.4% (active)
[20]; at 5 µM, OCI-P5x cells, with rucaparib 20 µM, 100% = cells with rucaparib alone
  viability: 46.2% (active)
[20]; at 5 µM, OCI-P5x cells, without rucaparib
  viability: 30.7% (active)
[16]
  luciferase signal: 48 AU (inactive)
[17]
  z-score: 1.33 (inactive) and 1.68 (inactive)
